{
  "source": "PubChem BioAssay AID1578",
  "about": "(Sanford-Burnham Center for Chemical Genomics, 2009)",
  "note": "The whole screen tested about 290,000 compounds, of which about 3,000 (1%) were called active. Many of the other results were omitted from the sample, so actives are more common in it than they were. Unmarked numbers belong to inactive results. No stated cut-off is given here; in the data, active means inhibition mostly above about 36% (no sharp cut-off); inactive means mostly below about 34%.",
  "data": [
    {"test": "NOD1 signaling inhibitors, primary screen, cell-based, luminescence, uHTS (AID 1578);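 further: HEK-293T reporter cells stimulated with the NOD1 agonist gamma-tri-DAP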", "details": "NOD1-driven NF-kB luciferase reporter cells, at 4 µM, stronger effect = higher value", "values": [
      {"smiles": "COc1ccc(C(=O)/C=C/c2cccc(OCc3ccccc3)c2)cc1CSCC(=O)O", "inhibition": "11.8%"},
      {"smiles": "CC1=C(C(=O)OCc2ccccc2)C(c2ccccc2Cl)NC(=O)N1CCCCCC(=O)O", "note": "(centres undefined)", "inhibition": "68.6% (active)"},
      {"smiles": "CCn1nc(C)c(NC(=O)/C=C/c2cnn(C)c2C)c1C", "inhibition": "11%"},
      {"smiles": "Cc1cc(NC(=O)CSc2nccn2C)n(-c2ccccc2)n1", "inhibition": "-0.5%"},
      {"smiles": "COc1ccccc1P(=O)(Cc1ccccc1[N+](=O)[O-])c1ccccc1", "note": "(centres undefined)", "inhibition": "-7.4%"},
      {"smiles": "COc1cc(/C=C/C(=O)Nc2nc3ccc(S(=O)(=O)N(C)C)cc3s2)cc(OC)c1OC", "inhibition": "28.3%"},
      {"smiles": "O=C(NCc1ccccc1OC(F)(F)F)C1CCC(=O)N(Cc2ccccn2)C1", "note": "(centres undefined)", "inhibition": "-8%"},
      {"smiles": "COc1cc2c(C(=O)NCCN(C)C)cn(CC(C)C)c(=O)c2cc1OC", "inhibition": "1.3%"},
      {"smiles": "Cc1ccc(NS(=O)(=O)c2cn(C)c(=O)n(C)c2=O)cc1C", "inhibition": "-34.3%"},
      {"smiles": "N#C/C(=C\\C=C\\c1ccccc1)C(=O)N1CCCC1", "inhibition": "23.1%"},
      {"smiles": "COc1ccc(CCNC(=O)c2ccc3c(c2)N(Cc2ccc(F)cc2)CCS3)cc1OC", "inhibition": "-34.1%"},
      {"smiles": "COc1ccc(Br)cc1C1CC(=O)C(C)C(c2cc(Br)ccc2OC)N1", "note": "(centres undefined)", "inhibition": "-12%"},
      {"smiles": "COC(=O)c1ccc(C23CC4(C2)[C@H](CN(Cc2ccc(-c5ccccc5)cc2)[C@@H]4c2ccccc2)C3c2ccc(Cl)nc2)cc1", "note": "(some centres undefined)", "inhibition": "-11.8%"},
      {"smiles": "Cc1ccc(C(=O)Nc2cc3ccccc3oc2=O)cc1", "inhibition": "85.5% (active)"},
      {"smiles": "CCc1ccc(/C=C/c2c([N+](=O)[O-])c(=O)n(C)c(=O)n2C)cc1", "inhibition": "22.5%"},
      {"smiles": "Fc1ccccc1C1c2[nH]c3ccccc3c2CCN1CCCn1cccn1", "note": "(centres undefined)", "inhibition": "43.5%"},
      {"smiles": "CCc1nc(C)cn1S(=O)(=O)c1ccc(Br)cc1", "inhibition": "-17.6%"},
      {"smiles": "O=C(Cn1nnc(-c2ccc3c(c2)OCO3)n1)NCc1ccccc1", "inhibition": "4.7%"},
      {"smiles": "COCCN1Cc2cccc(C(=O)Nc3cccc(-c4nc5ccccc5[nH]4)c3)c2C1=O", "inhibition": "-5.5%"},
      {"smiles": "COc1cccc(N2CCN(c3nc(C)c(C)c(=O)[nH]3)CC2)c1", "inhibition": "-29.1%"},
      {"smiles": "COc1cccc(OCc2cc(C(=O)N(C)C3CC(C)(C)NC(C)(C)C3)no2)c1", "inhibition": "-22.6%"},
      {"smiles": "COc1ccc(NC(=O)c2ccc(C)cc2)cc1", "inhibition": "-19.2%"},
      {"smiles": "O=C(C/C=N\\OCc1ccc(Cl)cc1Cl)Nc1ccccc1", "inhibition": "-17%"},
      {"smiles": "CCOc1ccc2nc(Cl)c(/C=C/C(=O)c3ccco3)cc2c1", "inhibition": "69.3% (active)"},
      {"smiles": "CC(=O)Nc1cn(-c2ccccc2)nc1-c1ccccc1", "inhibition": "-27.2%"},
      {"smiles": "CCN(CC)S(=O)(=O)c1cc([N+](=O)[O-])ccc1NNC(=O)Nc1ccccc1", "inhibition": "-23.4%"},
      {"smiles": "Cc1ccc(-c2csc(C3=C(O)CN(NC(=O)c4ccc([N+](=O)[O-])cc4)C3=N)n2)cc1", "inhibition": "3.2%"},
      {"smiles": "CCOC(=O)C1CCCN(C(=O)CCNS(=O)(=O)c2cc(Br)cnc2N)C1", "note": "(centres undefined)", "inhibition": "-11.8%"},
      {"smiles": "O=C(C1=C[C@@H](c2csc3ccccc23)C[C@@H](OCCCCO)O1)N1CCN(Cc2ccc3c(c2)OCO3)CC1", "inhibition": "-7.2%"},
      {"smiles": "O=C(NCc1ccc(F)cc1)C(=O)Nc1nc(C23CC4CC(CC(C4)C2)C3)cs1", "inhibition": "46.9%"},
      {"smiles": "Cc1cc(C)c2c(N)c(C(=O)Nc3ncc(C)s3)sc2n1", "inhibition": "92.5% (active)"},
      {"smiles": "CC(=O)c1ccccc1N(C(=O)c1ccco1)C(C(=O)NC1CCCC1)c1ccc(C)cc1", "note": "(centres undefined)", "inhibition": "-11.2%"},
      {"smiles": "CCCCCCCC(=O)N/N=C(\\C)c1cccnc1", "inhibition": "7.8%"},
      {"smiles": "CCCC[C@@H]1CNC(=S)N1CCc1cccc(F)c1", "inhibition": "-29.2%"},
      {"smiles": "CCCNC(=O)c1cc(S(=O)(=O)N2CCc3ccccc32)cn1C", "inhibition": "30.1%"},
      {"smiles": "Cn1cc([N+](=O)[O-])c(C(=O)Nc2nccs2)n1", "inhibition": "-14.6%"},
      {"smiles": "Oc1c(Br)cc(/C=N/NC(=S)NCc2ccco2)cc1Br", "inhibition": "15%"},
      {"smiles": "O=C(c1ccccc1)N1CCCCC(Cl)C1=O", "note": "(centres undefined)", "inhibition": "-29.3%"},
      {"smiles": "Cc1c(C(=O)N2CCOCC2)sc(NC(=O)c2ccc([N+](=O)[O-])cc2)c1C#N", "inhibition": "-2.6%"},
      {"smiles": "CSCCC(NC(=O)c1ccccc1)C(=O)Nc1ccc(C)cc1", "note": "(centres undefined)", "inhibition": "1.6%"},
      {"smiles": "Cc1cc(NC(=O)CN(C)CCOc2ccccc2)ccc1Br", "inhibition": "7.6%"},
      {"smiles": "CC(=O)Oc1cc(OC(C)=O)c2c(C)cc(=O)oc2c1", "inhibition": "13.6%"},
      {"smiles": "COc1ccc(CNCc2ccc3c(c2)OCO3)c(OC)c1OC", "inhibition": "-18%"},
      {"smiles": "O=C(NC(N1CCOCC1)C(Cl)(Cl)Cl)c1ccc(F)cc1", "note": "(centres undefined)", "inhibition": "-23.2%"},
      {"smiles": "Cc1cc(C)cc(NC(=O)c2ccc(CN3CCc4ccccc4C3)cc2)c1", "inhibition": "39.1%"},
      {"smiles": "C=CCC1(CC=C)CCCN1C(=O)c1cc(COc2cccc(OC)c2)on1", "inhibition": "0.2%"},
      {"smiles": "CC(=O)N[C@@H](C)C(=O)N1CCN(S(=O)(=O)c2ccc(Cl)cc2)CC1", "inhibition": "-26%"},
      {"smiles": "O=C(O)c1cccc(CN2C(=O)S/C(=C/c3ccccc3[N+](=O)[O-])C2=O)c1", "inhibition": "3.9%"},
      {"smiles": "CC(=O)N(c1ccc(Cl)cc1)c1cn(C(C)=O)c2ccccc12", "inhibition": "-16.5%"},
      {"smiles": "COc1ccc(NC(=O)CSc2ccc(-c3sc(C)nc3C)nn2)cc1OC", "inhibition": "-3.5%"},
      {"smiles": "CCOC(=O)C1(CCCc2ccccc2)CCN(C(=O)c2cnc(C)cn2)CC1", "inhibition": "2.2%"},
      {"smiles": "Cc1ccc(C(=O)NCCCN2CCOCC2)c(C)c1", "inhibition": "-33.2%"},
      {"smiles": "CC(C)(C)c1cnnn1-c1ccc(C(=O)CCl)cc1", "inhibition": "77.3% (active)"},
      {"smiles": "COc1ccc(OCc2cccc(C(=O)Nn3cc([N+](=O)[O-])cn3)c2)cc1", "inhibition": "50.9% (active)"},
      {"smiles": "COC(=O)C1CC(c2ccc(Cl)cc2)=NO1", "note": "(centres undefined)", "inhibition": "-38.4%"},
      {"smiles": "O=C(N/N=C/c1ccccn1)c1ccc(Br)cc1", "inhibition": "103% (active)"},
      {"smiles": "Cc1ccc(S(=O)(=O)/N=C(\\CN2CCCCC2)N2CCOCC2)cc1", "inhibition": "10.8%"},
      {"smiles": "CCCCn1c(SCC(=O)N2CCC(C)CC2)nc2ccsc2c1=O", "inhibition": "-16.2%"},
      {"smiles": "COc1ccc(Nc2cc(NCCCO)c([N+](=O)[O-])c3nonc23)cc1", "inhibition": "4.8%"},
      {"smiles": "CCOC(=O)c1nnc2cc(-c3ccccc3)nn2c1C", "inhibition": "-32.6%"},
      {"smiles": "COc1ccc(/C=N/Nc2ncccc2[N+](=O)[O-])c(OC)c1", "inhibition": "-42.4%"},
      {"smiles": "Cc1c(Cl)c(C(=O)N2CCCc3ccccc32)nn1C", "inhibition": "0.6%"},
      {"smiles": "COc1ccc(Sc2nnc(Cc3ccccc3)c3ccccc23)cc1", "inhibition": "46.4%"},
      {"smiles": "Cn1cc(C(=O)NCc2cccs2)c(=O)c2cc(S(=O)(=O)N3CCCC3)ccc21", "inhibition": "53%"}
    ]}
  ]
}
